# Measurements published in PubChem BioAssay (EPA / NIEHS).
# Where “and” joins values, the source holds several entries; their conditions need not be identical. Equal entries are not always repeated. Records with an inconclusive call do not appear. Some compounds were tested as several samples or in several runs, with calls that do not always agree. Calls of active or inactive are those of the source. Rule for the calls, unless noted: active = hit-call score of the fitted dose curve at least 0.9, where 1 is the maximum; inactive = score below 0.9.
# Assays:
# [1] = target: Nuclear receptor subfamily 1 group I member 3 (Homo sapiens) (UniProt Q14994); test: ATG_CAR_TRANS: Attagene TRANS-FACTORIAL HepG2 Assay for human Constitutive Androstane Receptor (CAR) (AID 2282969; active = hit-call score of the fitted dose curve at least 0.9, where 1 is the maximum;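 note: activators raise reporter mRNA above DMSO so AC50 marks induction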); details: HepG2 Attagene TRANS-FACTORIAL CAR reporter
# Chain of Nuclear receptor subfamily 1 group I member 3 (Homo sapiens) (Q14994 whole entry, looked up, the tested form may be a part): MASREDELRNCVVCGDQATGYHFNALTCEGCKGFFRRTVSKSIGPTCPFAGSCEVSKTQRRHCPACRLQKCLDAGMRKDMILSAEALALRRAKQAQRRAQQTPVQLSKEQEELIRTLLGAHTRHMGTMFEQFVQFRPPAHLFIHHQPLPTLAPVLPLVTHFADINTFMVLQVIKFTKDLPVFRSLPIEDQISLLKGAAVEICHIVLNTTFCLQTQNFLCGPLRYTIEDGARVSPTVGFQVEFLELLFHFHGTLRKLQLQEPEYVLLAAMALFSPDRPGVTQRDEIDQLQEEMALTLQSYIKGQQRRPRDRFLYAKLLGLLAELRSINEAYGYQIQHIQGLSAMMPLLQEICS
# Summary of the method: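 HepG2 cells transiently transfected with multiplexed GAL4-UAS reporter units expressing chimeric NR-Gal4 proteins; compound exposure 24 h. Reporter mRNA measured by RT-PCR, 6-FAM labelling, HpaI digestion and capillary electrophoresis; gain-of-signal fitted against DMSO baseline.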
# [2] = target: human RAR-related Orphan Receptor gamma (RORg), RORC (gene 6097) (UniProt P51449); test: ATG_RORg_TRANS: Attagene TRANS-FACTORIAL HepG2 Assay for human RAR-related Orphan Receptor gamma (RORg) (AID 2283011; active = hit-call score of the fitted dose curve at least 0.9, where 1 is the maximum)
# Chain of human RAR-related Orphan Receptor gamma (RORg), RORC (gene 6097) (P51449 whole entry, looked up, the tested form may be a part): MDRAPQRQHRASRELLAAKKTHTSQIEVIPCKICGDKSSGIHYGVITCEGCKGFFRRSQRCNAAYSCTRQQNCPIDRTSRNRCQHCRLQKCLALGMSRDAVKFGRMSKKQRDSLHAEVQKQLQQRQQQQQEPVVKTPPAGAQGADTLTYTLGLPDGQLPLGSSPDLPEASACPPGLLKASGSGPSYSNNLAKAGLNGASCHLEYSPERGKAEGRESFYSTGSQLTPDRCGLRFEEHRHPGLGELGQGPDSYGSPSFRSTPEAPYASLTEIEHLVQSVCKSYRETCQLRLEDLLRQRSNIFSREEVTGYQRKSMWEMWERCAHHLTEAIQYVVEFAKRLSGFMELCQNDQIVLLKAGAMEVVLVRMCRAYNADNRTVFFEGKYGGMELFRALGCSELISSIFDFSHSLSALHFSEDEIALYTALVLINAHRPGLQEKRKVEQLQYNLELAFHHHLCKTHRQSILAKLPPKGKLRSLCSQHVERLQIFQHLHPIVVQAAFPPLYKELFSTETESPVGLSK
# Summary of the method: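 Transient MRTU transfection of HepG2 (TRANS format, exogenous NR-Gal4 chimera). 24 h dosing. Total RNA → oligo(dT) RT → PCR → 6-FAM labelling → HpaI cut → CE. Gain vs DMSO.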
# [3] = target: human Ephrin type-A Receptor 1 (EphA1), EPHA1 (gene 2041) (UniProt P21709); test: NVS_ENZ_hEphA1: NovaScreen (NVS) Enzymatic Assay for human Ephrin type-A Receptor 1 (EphA1) (AID 2283158; active = hit-call score of the fitted dose curve at least 0.9, where 1 is the maximum;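 note: activity is signal loss versus DMSO meaning EphA1 kinase inhibition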)
# Chain of human Ephrin type-A Receptor 1 (EphA1), EPHA1 (gene 2041) (P21709 whole entry, looked up): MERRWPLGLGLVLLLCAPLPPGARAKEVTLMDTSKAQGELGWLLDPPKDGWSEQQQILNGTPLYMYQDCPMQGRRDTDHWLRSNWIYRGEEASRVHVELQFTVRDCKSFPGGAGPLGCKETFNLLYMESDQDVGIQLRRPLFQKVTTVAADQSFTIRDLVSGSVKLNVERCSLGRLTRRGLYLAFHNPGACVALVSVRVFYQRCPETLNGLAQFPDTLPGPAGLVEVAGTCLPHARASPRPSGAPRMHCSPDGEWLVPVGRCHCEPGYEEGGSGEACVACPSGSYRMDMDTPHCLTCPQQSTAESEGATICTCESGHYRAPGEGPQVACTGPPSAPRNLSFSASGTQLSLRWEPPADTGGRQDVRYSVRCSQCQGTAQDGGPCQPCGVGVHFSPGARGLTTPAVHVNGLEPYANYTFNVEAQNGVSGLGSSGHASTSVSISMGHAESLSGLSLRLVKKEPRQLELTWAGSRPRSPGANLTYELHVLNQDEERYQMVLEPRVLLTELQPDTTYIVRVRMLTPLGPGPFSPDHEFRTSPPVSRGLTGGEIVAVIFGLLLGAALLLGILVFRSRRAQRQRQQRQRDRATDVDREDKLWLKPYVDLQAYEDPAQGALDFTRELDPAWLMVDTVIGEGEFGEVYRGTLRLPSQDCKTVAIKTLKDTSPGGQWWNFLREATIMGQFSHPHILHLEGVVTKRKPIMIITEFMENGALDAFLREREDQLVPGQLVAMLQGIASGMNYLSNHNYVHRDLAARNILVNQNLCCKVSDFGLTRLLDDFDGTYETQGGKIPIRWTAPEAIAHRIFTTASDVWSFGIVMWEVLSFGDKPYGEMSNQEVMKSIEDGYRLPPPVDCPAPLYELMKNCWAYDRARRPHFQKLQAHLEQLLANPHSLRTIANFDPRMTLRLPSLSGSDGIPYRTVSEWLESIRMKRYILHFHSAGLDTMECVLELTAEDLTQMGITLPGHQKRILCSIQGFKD
# Summary of the method: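 Recombinant kinase, fluorescent substrate, mobility-shift separation, fluorescence read at 1 h. Single-point duplicates at 25 uM; hits (e.g., ≥30% inhibition) run singleton concentration-response, max 50 uM. DMSO = negative control/baseline.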
# [4] = ATG_ERE_CIS: Attagene CIS-FACTORIAL HepG2 Assay for Estrogen Response Element (ERE) (AID 2282940); details: HepG2 ERE cis-reporter, Attagene RNA transcript; actives raise or lower the signal
# Summary of the method: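 After 24 h compound treatment, RNA from transfected HepG2 cells was reverse-transcribed, reporter cDNA PCR-amplified, FAM-labelled, HpaI-cut and resolved by capillary electrophoresis. ERE-driven cis reporter transcripts reflect endogenous factors; gain or loss scored against DMSO.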
# [5] = target: Peroxisome proliferator-activated receptor gamma (Homo sapiens) (UniProt P37231); test: ATG_PPARg_TRANS: Attagene TRANS-FACTORIAL HepG2 Assay for human Peroxisome Proliferator-activated Receptor-gamma (PPARg) (AID 2283007; active = hit-call score of the fitted dose curve at least 0.9, where 1 is the maximum)
# Chain of Peroxisome proliferator-activated receptor gamma (Homo sapiens) (P37231 whole entry, looked up, the tested form may be a part): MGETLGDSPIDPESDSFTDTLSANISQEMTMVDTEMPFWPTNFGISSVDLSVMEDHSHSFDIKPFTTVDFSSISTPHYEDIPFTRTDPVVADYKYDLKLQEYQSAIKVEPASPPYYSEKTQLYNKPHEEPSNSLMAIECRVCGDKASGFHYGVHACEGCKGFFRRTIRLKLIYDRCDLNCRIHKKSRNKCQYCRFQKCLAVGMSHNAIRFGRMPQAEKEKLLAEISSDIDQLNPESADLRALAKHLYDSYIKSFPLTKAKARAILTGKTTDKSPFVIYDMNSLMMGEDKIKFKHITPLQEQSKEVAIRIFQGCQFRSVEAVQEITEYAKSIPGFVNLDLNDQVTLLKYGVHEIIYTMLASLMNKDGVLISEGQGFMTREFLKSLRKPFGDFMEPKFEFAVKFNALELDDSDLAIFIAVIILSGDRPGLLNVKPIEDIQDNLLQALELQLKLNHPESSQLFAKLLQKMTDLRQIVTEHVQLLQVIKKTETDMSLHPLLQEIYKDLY
# Summary of the method: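 HepG2 cells transiently transfected with multiplexed GAL4-UAS reporter units and exogenous chimeric NR-Gal4 proteins; reporter mRNA quantified after 24 h compound exposure by RT-PCR, fluorescent labelling, HpaI digestion and capillary electrophoresis; gain-of-signal fitted versus DMSO baseline.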
# [6] = target: human Phosphodiesterase 10 (PDE10), PDE10A (gene 10846) (UniProt Q9Y233); test: NVS_ENZ_hPDE10: NovaScreen (NVS) Enzymatic Assay for human Phosphodiesterase 10 (PDE10) (AID 2283195; active = hit-call score of the fitted dose curve at least 0.9, where 1 is the maximum)
# Chain of human Phosphodiesterase 10 (PDE10), PDE10A (gene 10846) (Q9Y233 whole entry, looked up): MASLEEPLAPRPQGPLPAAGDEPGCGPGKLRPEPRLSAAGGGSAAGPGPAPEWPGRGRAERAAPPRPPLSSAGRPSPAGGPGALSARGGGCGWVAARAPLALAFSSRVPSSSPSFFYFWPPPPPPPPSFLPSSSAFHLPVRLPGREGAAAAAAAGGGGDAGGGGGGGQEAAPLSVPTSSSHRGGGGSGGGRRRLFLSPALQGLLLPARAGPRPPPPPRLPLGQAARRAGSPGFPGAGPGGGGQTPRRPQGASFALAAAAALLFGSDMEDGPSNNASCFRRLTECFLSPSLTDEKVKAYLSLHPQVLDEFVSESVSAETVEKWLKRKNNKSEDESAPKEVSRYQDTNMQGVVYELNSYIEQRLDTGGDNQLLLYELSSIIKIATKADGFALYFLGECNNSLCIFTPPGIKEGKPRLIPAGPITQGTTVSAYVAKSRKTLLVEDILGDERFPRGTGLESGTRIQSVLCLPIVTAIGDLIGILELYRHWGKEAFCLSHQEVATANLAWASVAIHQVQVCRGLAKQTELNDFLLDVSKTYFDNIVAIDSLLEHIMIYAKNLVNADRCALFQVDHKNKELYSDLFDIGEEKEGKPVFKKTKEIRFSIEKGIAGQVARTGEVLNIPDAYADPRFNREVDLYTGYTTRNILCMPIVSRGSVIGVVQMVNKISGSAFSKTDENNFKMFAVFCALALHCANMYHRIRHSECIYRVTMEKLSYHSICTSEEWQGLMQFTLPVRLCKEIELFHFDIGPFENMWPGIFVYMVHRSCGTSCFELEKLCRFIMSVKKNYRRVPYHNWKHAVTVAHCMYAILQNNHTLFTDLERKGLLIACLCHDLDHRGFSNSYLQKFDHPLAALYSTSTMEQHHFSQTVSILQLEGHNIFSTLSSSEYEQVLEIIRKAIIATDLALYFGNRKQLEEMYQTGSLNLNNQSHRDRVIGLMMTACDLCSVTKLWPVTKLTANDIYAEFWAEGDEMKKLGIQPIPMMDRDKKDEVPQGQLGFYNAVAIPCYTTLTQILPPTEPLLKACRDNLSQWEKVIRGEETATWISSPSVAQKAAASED
# Summary of the method: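 Fluorescence/mobility-shift readout of PDE10A enzyme activity, taken 1 h post-dosing. Primary screen in duplicate at 25 uM; actives (e.g. ≥30% inhibition) retested as singleton concentration-response, top concentration 50 uM.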
# [7] = read-out: Secreted IgG (sIgG), gene 3500; test: BSK_BT_sIgG: BioMAP Diversity Plus: BT Assay for Secreted IgG (sIgG) Biomarker Activity (AID 2284226); details: primary human B cells with PBMC
# Summary of the method: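 B cells co-cultured with PBMC were dosed with chemical and secreted IgG quantified by ELISA at 24 h. Activity was fitted in the positive direction relative to DMSO as negative control and baseline.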
# [8] = BSK_BT_Bcell_Proliferation: Viability Assessment in the BioMAP Diversity Plus: BT Assay for B cell Proliferation (AID 2284227); details: primary human B cells with PBMC
# Summary of the method: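 SRB-based protein staining (0.1% SRB after 10% TCA fixation, 560 nm) quantifies proliferation in human B cells co-cultured with PBMC, 72 h post-dosing, with signal gain scored relative to DMSO negative control.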
# [9] = read-out: Interleukin 17A (IL17A), IL17A (gene 3605); test: BSK_BT_xIL17A: BioMAP Diversity Plus: BT Assay for Interleukin 17A (IL17A) Biomarker Activity (AID 2284229); details: primary human B cells with PBMC
# Summary of the method: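 Luminex xMAP readout of secreted IL-17A; human B cell + PBMC co-culture; 24 h post-dose; positive-direction fit vs DMSO negative control.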
# [10] = read-out: Vascular cell adhesion molecule 1 (VCAM1), VCAM1 (gene 7412); test: BSK_MyoF_VCAM1: BioMAP Diversity Plus: MyoF Assay for Vascular cell adhesion molecule 1 (VCAM1) Biomarker Activity (AID 2284231); details: primary human lung fibroblasts
# Summary of the method: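 MyoF system, lung fibroblasts; 24 h post-dose; VCAM-1 by ELISA; gain-of-signal fit vs DMSO baseline.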
# [11] = read-out: Collagen III, COL3A1 (gene 1281); test: BSK_MyoF_CollagenIII: BioMAP Diversity Plus: MyoF Assay for Collagen III Biomarker Activity (AID 2284239); details: primary human lung fibroblasts
# Summary of the method: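 Lung fibroblast culture; 24 h compound exposure; collagen III by ELISA; gain-of-signal fit vs DMSO baseline.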
# [12] = read-out: Interleukin 17F (IL17F), IL17F (gene 112744); test: BSK_BT_xIL17F: BioMAP Diversity Plus: BT Assay for Interleukin 17F (IL17F) Biomarker Activity (AID 2284243); details: primary human B cells with PBMC
# Summary of the method: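 Secreted IL-17F, read on LumineX xMAP beads, was taken as the endpoint. Cultures combined human B cells and peripheral blood mononuclear cells, sampled 24 hours after dosing, with DMSO serving as negative control.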
# [13] = read-out: Actin alpha 1 (ACTA1), ACTA1 (gene 58); test: BSK_MyoF_ACTA1: BioMAP Diversity Plus: MyoF Assay for Actin alpha 1 (ACTA1) Biomarker Activity (AID 2284244); details: primary human lung fibroblasts
# Summary of the method: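 Human lung fibroblasts (MyoF system) dosed with test chemical for 24 h; α-SMA measured by ELISA. Gain of signal fitted relative to DMSO negative control as baseline.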
# [14] = read-out: Interleukin 2 (IL2), IL2 (gene 3558); test: BSK_BT_xIL2: BioMAP Diversity Plus: BT Assay for Interleukin 2 (IL2) Biomarker Activity (AID 2284245); details: primary human B cells with PBMC
# Summary of the method: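 Human B cells co-cultured with PBMC, exposed to test chemical for 24 h. Secreted IL-2 quantified by Luminex xMAP bead immunoassay; activity fitted in the positive direction relative to DMSO vehicle baseline.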
# [15] = read-out: Basic fibroblast growth factor (bFGF), FGF2 (gene 2247); test: BSK_MyoF_bFGF: BioMAP Diversity Plus: MyoF Assay for Basic fibroblast growth factor (bFGF) Biomarker Activity (AID 2284246); details: primary human lung fibroblasts
# Summary of the method: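 Human lung fibroblasts were dosed with chemicals and bFGF was quantified by ELISA 24 h later. Activity was fitted in the gain-of-signal direction relative to DMSO as negative control and baseline. Parallel SRB total-protein staining tracked overt cytotoxicity.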
# [16] = read-out: Collagen IV, COL4A1 (gene 1282); test: BSK_MyoF_CollagenIV: BioMAP Diversity Plus: MyoF Assay for Collagen IV Biomarker Activity (AID 2284247); details: primary human lung fibroblasts
# Summary of the method: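 Primary human lung fibroblasts were exposed to test chemicals and sampled 24 h after dosing. Collagen IV levels were measured by ELISA and fitted in the positive direction against DMSO as negative control and baseline.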
# [17] = target: Thyroid hormone receptor alpha (Rattus norvegicus) + Thyroid hormone receptor beta (Rattus norvegicus) (UniProt P18113+P63059); test: TOX21_TR_LUC_GH3_Antagonist_Followup: Tox21 GH3 Thyroid Hormone Receptor Antagonism Luciferase Follow-Up Assay (AID 2283942; active = hit-call score of the fitted dose curve at least 0.9, where 1 is the maximum)
# Summary of the method: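 Rat pituitary GH3 cells with a TRα/TRβ-driven luciferase reporter, 5 h attachment, then 15 concentrations (92 uM to 5nM final) plus 1.0 nM T3 agonist, 24 h at 37C/5% CO2. ONE-Glo luminescence; signal change fitted against DMSO baseline.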
# [18] = TOX21_TRB_BLA_Antagonist_Followup_viability: Viability Assessment in the Tox21 Thyroid Hormone Receptor beta Antagonism Beta-lactamase (BLA) Follow-Up Assay (AID 2283961; active = hit-call score of the fitted dose curve at least 0.9, where 1 is the maximum)
# Summary of the method: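 Viability read as CellTiter-Glo ATP luminescence (loss of signal = cytotoxicity) in the same plates as the TRβ-bla readout. TRβ-LBD/GAL4 UAS-bla HEK293T cells were exposed to compounds, 11 concentrations in triplicate, for 18 h at 37C/5% CO2.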
# [19] = target: Retinoic acid receptor RXR-alpha (Homo sapiens) (UniProt P19793); test: TOX21_TR_RXR_BLA_Antagonist_Followup_ratio: Tox21 Thyroid Hormone Receptor beta Retinoid X Receptor alpha (RXRa) Antagonism Beta-lactamase (BLA) Follow-Up Assay, Ratio (AID 2283972; active = hit-call score of the fitted dose curve at least 0.9, where 1 is the maximum)
# Chain of Retinoic acid receptor RXR-alpha (Homo sapiens) (P19793 whole entry, looked up, the tested form may be a part): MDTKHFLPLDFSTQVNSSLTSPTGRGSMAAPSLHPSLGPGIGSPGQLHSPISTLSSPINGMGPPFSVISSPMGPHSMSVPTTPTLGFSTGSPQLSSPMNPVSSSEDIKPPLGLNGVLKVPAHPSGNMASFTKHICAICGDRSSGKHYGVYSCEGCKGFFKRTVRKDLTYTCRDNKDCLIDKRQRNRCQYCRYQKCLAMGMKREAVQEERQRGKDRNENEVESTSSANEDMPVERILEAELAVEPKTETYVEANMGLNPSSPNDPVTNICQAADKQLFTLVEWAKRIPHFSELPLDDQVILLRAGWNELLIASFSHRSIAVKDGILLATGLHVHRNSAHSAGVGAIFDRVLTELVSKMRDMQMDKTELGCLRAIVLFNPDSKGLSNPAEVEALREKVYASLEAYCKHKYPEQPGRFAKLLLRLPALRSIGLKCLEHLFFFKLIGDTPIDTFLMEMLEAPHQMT
# Summary of the method: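 Beta-lactamase reporter readout as cleaved/uncleaved substrate ratio (460:530 nm) after 2 h substrate loading at room temperature. GAL4-RXRa bla HEK293T cells were exposed 16 h at 37C to 11-point compound series; loss of signal scored against DMSO baseline.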
# [20] = TOX21_TR_RXR_BLA_Antagonist_Followup_viability: Viability Assessment in the Tox21 Thyroid Hormone Receptor beta Retinoid X Receptor alpha (RXRa) Antagonism Beta-lactamase (BLA) Follow-Up Assay (AID 2283979; active = hit-call score of the fitted dose curve at least 0.9, where 1 is the maximum)
# Summary of the method: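 RXRa-UAS-bla HEK293T cells seeded 2,500/well in phenol red-free DMEM with 2% charcoal-stripped FBS, attached 5 h, then exposed to compounds at 11 concentrations in triplicate for 16 h at 37C/5% CO2. Viability read by CellTiter-Glo ATP luminescence; bidirectional fit versus DMSO.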
structure (smiles),measurement,setting,value
CC(C)(C)NC(=O)[C@@H]1CN(Cc2cccnc2)CCN1C[C@@H](O)C[C@@H](Cc1ccccc1)C(=O)N[C@H]1c2ccccc2C[C@H]1O,outcome,[1],inactive
same,outcome,[2],inactive
Clc1ccccn1,outcome,[2],inactive
same,AC50,[3],9.99 µM (active)
CCCc1c(OCCCCc2nn[nH]n2)ccc(C(C)=O)c1O,outcome,[4],inactive
same,AC50,[5],5.65 µM (active)
CC/C=C\CC1=C(C)CCC1=O,outcome,[1],inactive
same,AC50,[5],23.9 µM (active)
C[N+](C)(C)CC(=O)[O-],outcome,[3],inactive
same,outcome,[6],inactive
CCO[Si](OCC)(OCC)c1ccccc1,outcome,[3],inactive
OC(C(F)(F)F)(C(F)(F)F)C(O)(C(F)(F)F)C(F)(F)F,AC50,[7],9.13 µM (active) and 9.49 µM (active)
same,AC50,[8],37 µM (active) and 28.2 µM (active)
same,AC50,[9],31 µM (active) and 24 µM (active)
same,AC50,[10],45.7 µM (active) and 41.7 µM (active)
same,AC50,[11],41 µM (active) and 39.5 µM (active)
same,AC50,[12],13.1 µM (active)
same,outcome,[12],inactive
same,AC50,[13],26.7 µM (active) and 22.3 µM (active)
same,AC50,[14],46 µM (active) and 48.1 µM (active)
same,outcome,[15],inactive
same,AC50,[16],13.6 µM (active) and 13.9 µM (active)
COc1ccccc1OCC(O)CO (stereo unspecified),outcome,[2],inactive
same,outcome,[3],inactive
same,AC50,[6],25 µM (active)
COc1ccc2ccccc2c1,outcome,[4],inactive
CN(C)CCC(c1ccc(Cl)cc1)c1ccccn1 (stereo unspecified),outcome,[7],inactive
same,outcome,[8],inactive
same,outcome,[9],inactive
same,outcome,[10],inactive
same,outcome,[11],inactive
same,outcome,[12],inactive
same,outcome,[13],inactive
same,outcome,[14],inactive
same,outcome,[15],inactive
same,outcome,[16],inactive
CC1=C(CC=O)C(C)(C)CCC1,outcome,[5],inactive
CCCCCCCCCCCCCC,outcome,[1],inactive
CCC(C)NC(N)=O (stereo unspecified),outcome,[4],inactive
same,outcome,[1],inactive
same,outcome,[2],inactive
same,outcome,[6],inactive
COC(=O)c1ccccc1,outcome,[2],inactive
same,outcome,[6],inactive
CCCCCCCCCCC1CO1 (stereo unspecified),outcome,[5],inactive
same,outcome,[7],inactive
same,outcome,[8],inactive
same,outcome,[9],inactive
same,AC50,[10],30.7 µM (active)
same,AC50,[11],31.2 µM (active)
same,outcome,[12],inactive
same,AC50,[13],33.5 µM (active)
same,outcome,[14],inactive
same,AC50,[15],31.1 µM (active)
same,outcome,[16],inactive
Cc1oc(C)c(C(=O)Nc2ccccc2)c1C,outcome,[17],inactive
same,outcome,[18],inactive
same,outcome,[19],inactive
same,outcome,[20],inactive
O=[Se](O)O,AC50,[17],4.84 µM (active)
same,AC50,[18],2.02 µM (active)
same,AC50,[19],2.26 µM (active)
same,AC50,[20],5.16 µM (active)
CO[C@H]1C[C@@H]2CC[C@@H](C)[C@@](O)(O2)C(=O)C(=O)N2CCCC[C@H]2C(=O)O[C@H]([C@H](C)C[C@@H]2CC[C@@H](O)[C@H](OC)C2)CC(=O)[C@H](C)/C=C(\C)[C@@H](O)[C@@H](OC)C(=O)[C@H](C)C[C@H](C)\C=C/C=C/C=C/1C,AC50,[17],0.00703 µM (active)
same,outcome,[18],inactive
same,outcome,[19],inactive
same,outcome,[20],inactive
O=C(CCCCCCC(=O)Nc1ccccc1)NO,AC50,[17],5.8 µM (active)
same,outcome,[18],inactive
same,outcome,[19],inactive
same,outcome,[20],inactive
